Experimental data taken from ChEMBL document CHEMBL4513216, “Probing the Open Global Health Chemical Diversity Library for Multistage-Active Starting Points for Next-Generation Antimalarials” (ACS Infect Dis, 2020).
The whole screen tested about 69,000 compounds, of which about 8,600 (12%) showed an effect of 50% or more. This excerpt belongs to a sample that is enriched for strong results.

tested on: Plasmodium berghei; assay: Screen against P. berghei liver stage (PbLuc), transformed with Luciferase, at 10uM; format: functional, HepG2; settings: tested at 10 uM

SMILES | INHIBITION [%]
Cc1cc(CNC(=O)CCN2CCN(c3ccccn3)CC2)c(C)o1 | 15.8
O=C(CN1CCOCC1)Nc1cc(C(F)(F)F)ccc1-n1cccc1 | 42.6
CCN(CC)CC1CN(Cc2cccc(C#N)c2)Cc2nccn2C1 (stereo not given) | -16.9
CC(O)(CNc1ccc(Cl)c(C#N)n1)c1ccccc1 (stereo not given) | -25
COc1ccc(S(=O)(=O)NCC(O)c2sccc2C)cc1C (stereo not given) | 6.34
Cc1nnc(SCc2cc(=O)n3c4c(sc3n2)CCCC4)[nH]1 | 25.8
CC(C)OCCN1CCC(Nc2ncccn2)CC1 | 55.9
Cc1ccc(N2CCCc3sc(C(=O)NCc4cccnc4)nc32)nn1 | 63.5
CCCn1nnc2c(sc3nc(N4CCOCC4)c4c(c32)CCC4)c1=O | 80.6
CC(C)c1nnc(CNC2CCCN(Cc3noc(C4CC4)n3)C2)o1 (stereo not given) | 19.5
COc1cccc2c(=O)n(Cc3cccnc3)cnc12 | -20
O=C(NCc1ccco1)[C@H]1C[C@@H]2CCN(c3ncccn3)C[C@H]2O1 | 9.51
Cc1cccc(C(=O)NCc2cccnc2N(C)C)n1 | 35.6
CCC(CO)N(Cc1ccncc1)Cc1c[nH]nc1-c1ccc(F)cc1 (stereo not given) | 57.6
Cc1noc(C)c1CN(C)c1nccc(C(F)(F)F)n1 | -25.7
CC(C)COC[C@H]1CC[C@H]2[C@H](CCN2C(=O)c2ccncc2F)O1 | 53
Cc1cc(N(C)C)nc(N2CCN(Cc3nccn3C)CC2)n1 | -87
CN(C)[C@@H]1CN(C(=O)CCc2ccccc2)[C@@H]2CCCO[C@H]12 | 8.66
CC(C)=CCN1CCC2(CC1)CC(=O)N(Cc1cc(F)cc(F)c1)C2 | 38.6
CNC(=O)CN1CCC(NC(=O)N(C)Cc2c(C)noc2C)CC1 | 34.25
O=C(NCC1CCOC1)c1csc(-c2ccccc2)n1 (stereo not given) | -10.6
CN1CCNC(Cc2ccc(-c3cccs3)cc2)C1=O (stereo not given) | -52.6
Cc1c(CS(C)(=O)=O)cccc1NCCCC1CCCC1 | 74.8
O=c1occ(CN2CCOCC2)c(O)c1CN1CCOCC1 | 3.19

SMILES | INHIBITION [%]
Cc1cc(N(C)C)cc(C2CCN(S(=O)(=O)c3cccs3)C2)n1 (stereo not given) | 46.55
Cc1cccc(CN2CCc3[nH]nc(C(=O)N(C)C)c3C2)n1 | -45.5
CCc1ccc(NC(=O)N2C[C@@H]3C[C@H](C(=O)N4CCCC4)[C@H](C2)O3)cc1 | 45.4
CCc1nc(C)c(C(=O)NCCN2CCN(C(C)=O)CC2)s1 | 22.3
CCCc1n[nH]c(=O)n1[C@@H](CC)c1ccccc1 | 3.38
Cc1nnc2n1CCN(CC(O)CN1CCC(C)CC1)C2 (stereo not given) | 78.2
COc1ccc2c(c1)CN(CC1CC1)C(=O)CCN2CC(C)(C)O | 23.7
COc1cnc(CSc2nnc(C)s2)cc1OCC(N)=O | 34.2
CCN(C)c1ncnc2c1CCN(c1ccc(C)nn1)CC2 | 39.4
Cc1nccn1C1CCCN(C(=O)c2cnn(C)c2C2CC2)C1 (stereo not given) | -3.58
CSc1ccc(CNC(c2ccc(F)cc2)c2nccn2C)cc1 (stereo not given) | -1.6
CS(=O)(=O)N[C@@H]1CCN(Cc2cccs2)[C@H]1Cc1cccnc1 | -21.4
CCOCc1cnc2n1CCN(C(=O)c1ccoc1C)C2C (stereo not given) | 48.4
O=C(NC1CC1)[C@H]1CC[C@@H]2[C@@H](CCN2CCOCc2ccccc2)O1 | 10.4
Cc1nn2cc(CNc3nccc(CCC(F)(F)F)n3)nc2s1 | -4.91
COC(=O)c1ccc(N2CCC(c3ccccc3)CC2)nn1 | -18.5
COCCOC1CCN(C(=O)NCc2cc(C)oc2C)CC1 | 53.7
Cc1noc(OCCOc2cccc(C#N)c2)n1 | 10.7
COc1cccc(-c2nccc(C3CCCN3C)n2)c1 (stereo not given) | 21.1
O=C1NCC2(CCCN(C(=O)c3c[nH]nc3C3CCCCC3)C2)O1 (stereo not given) | 31.8
COc1cc(CN(C)C(=O)NCCNC(=O)C2CC2)ccc1SC | 52.9
O=C(C1CCOC1)N1CCN(CC2CC2)c2ccccc21 (stereo not given) | 42.8
Cc1nn(C)c(Cl)c1C(=O)NCC(c1ccsc1)N(C)C (stereo not given) | 36.4
COCC(=O)N1CCN(S(=O)(=O)c2ccccc2)[C@H]2CS(=O)(=O)C[C@H]21 | 25.8

SMILES | INHIBITION [%]
COc1cccc([C@H]2CN(C(=O)c3nnc4n3CCCC4)C[C@@H]2N)c1 | 58.1
CC1CN(Cc2cnn(C)c2)CCN1c1ccc2nncn2n1 (stereo not given) | 10
O=C(c1ccco1)N1CCO[C@@H]2CN(Cc3nccs3)CC[C@@H]2C1 | -5.89
CC(C)c1noc(CCCC(=O)NC2CCS(=O)(=O)C2)n1 (stereo not given) | -7.46
Cc1ccc(OCC2CCCN(Cc3ccc(CO)o3)C2)cc1 (stereo not given) | 22.3
CS(=O)(=O)c1ccc(CN2CCCCC2c2cccc(F)c2)cc1 (stereo not given) | 34
CCOc1nc2cnccc2n(CC(=O)NCc2ccc(C)cc2)c1=O | 53.1
CCc1nc(CN(C)C2CCN(Cc3nnc(C4CCC4)o3)C2)no1 (stereo not given) | 21.5
COCC(=O)NC1CC2(CCN(CCF)CC2)Oc2ccccc21 (stereo not given) | -5.94
CC(C)c1nnc(N2C[C@H]3CC[C@@H](C2)N(CC2CCC2)C3)s1 | 44.6
O=C1N(Cc2ccc(F)c(F)c2)CCCC12CCN(C1CCCCC1)C2 (stereo not given) | 81.7
Cn1cnc2c1C(COCC1CCOCC1)CN(C(=O)c1ccoc1)C2 (stereo not given) | 40.4
CC(C)N(C)C[C@H]1OC[C@@H]2CCN(Cc3cccc(C#N)c3)C[C@@H]21 | 23.3
COc1cccc(CN2CCC3(CCN(c4ncc(C)cn4)C3)C2=O)c1 (stereo not given) | 37.9
CCC1CN(C)c2ccccc2CN1C(=O)Nc1cccc(F)c1 (stereo not given) | 60.2
CO[C@H]1CN(C(C)C)C[C@@H]1NC(=O)Nc1cccc(SC)c1 | 12.6
COc1ccc(CN2CCCCCC2c2cccs2)c(O)c1 (stereo not given) | 4.35
CN(Cc1cncnc1)[C@H]1CN(C(=O)c2ccc[nH]2)[C@@H]2CCCO[C@@H]21 | 58.4
CC[C@@H]1N(Cc2nccs2)CCC[C@]12CCC(=O)N2CCOC | 16.4
Cc1nc([C@H]2C[C@@H]3CCN(Cc4scnc4C)C[C@H]3O2)no1 | 88
FC(F)(F)C1CCc2nnc(CNCc3cccs3)n2C1 (stereo not given) | 26
CCN1CCc2cc(-c3cncn3CCNC3CCS(=O)(=O)C3)ccc21 (stereo not given) | 27.6
